Measurements as given in the supplement of paper PMC6555819.

Experiments:
Experiment in all cases: PBM binding z-score (relative to random genomic background probes); higher = stronger binding; sequences stand for … in GC…GCGATTGACAGCGTAGAATGAAGG
[1] = test system: PPARg:RXRa DBDmut IVT, anti-RXR (DBD mutation: RXRa K156A/R161A, NR concentration 270 nM, RXRa partner concentration 90 nM)
Method in brief: (§1)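 Custom Agilent 4×180K protein-binding microarrays carried double-stranded probes. Their 34-nt variable regions held direct-repeat seeds, single-nucleotide variants, half-site ablations and random human genomic background sequences. Arrays were incubated 1 h with ligand-free nuclear receptor dimers in PBS pH 7.4, 2% milk, 0.02% Triton X-100, 1 mM DTT, 0.2 mg/mL BSA and 0.4 mg/ml salmon testes DNA. Antibodies against each partner (one per run) detected binding, and scanned fluorescence was regression-normalized. Binding z-scores use random background probes as reference.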

[2] = test system: PPARg:RXRa IVT, anti-PPARg (NR concentration 270 nM, RXRa partner concentration 90 nM)
Method in brief: as §1

[3] = test system: PPARg DBDmut:RXRa IVT, anti-PPARg (DBD mutation: PPARg1 K132A/R137A, NR concentration 270 nM, RXRa partner concentration 90 nM)
Method in brief: as §1

[4] = test system: PPARg DBDmut IVT, anti-PPARg (DBD mutation: PPARg1 K132A/R137A, NR concentration 270 nM)
Method in brief: as §1

[5] = test system: PPARg homodimer (NR concentration 180 nM)
Method in brief: as §1

[6] = test system: PXR:RXRa (NR concentration 270 nM, RXRa partner concentration 90 nM)
Method in brief: as §1

[7] = test system: PXR homodimer (NR concentration 270 nM)
Method in brief: as §1

[8] = test system: RARa:RXR (NR concentration 270 nM, RXRa partner concentration 90 nM)
Method in brief: as §1

[9] = test system: RARa homodimer (NR concentration 270 nM)
Method in brief: as §1

[10] = test system: RARb:RXRa (NR concentration 270 nM, RXRa partner concentration 90 nM)
Method in brief: as §1

Sequence | PBM binding z-score [1] | PBM binding z-score [2] | PBM binding z-score [3] | PBM binding z-score [4] | PBM binding z-score [5] | PBM binding z-score [6] | PBM binding z-score [7] | PBM binding z-score [8] | PBM binding z-score [9] | PBM binding z-score [10]
GCTGCTAGGTTAGGTTGGTCAGCTAACGGGTACG | 1 | 0.292 | -1.46 | -0.928 | -0.465 | -0.364 | -0.359 | -0.327 | -0.345 | 0.767
ACAGACAGGTGAGTGAAGGTAACTCGGCTGGACG | 0.175 | 0.33 | -0.433 | -0.413 | 0.0145 | -0.486 | -0.431 | -0.0751 | -0.294 | 0.411
CAGACTAGGTCAAGAGGTCAAAGTCCGCTTCCCG | 7.08 | 7.26 | 0.894 | 0.414 | 5.61 | 6.21 | 1.93 | 7.55 | 0.913 | 5.39
CCTACTGGGCCAGGAAAGGTCATTGATTCAGTGA | 2.65 | 3.05 | -0.225 | -1.01 | 2.36 | 4.78 | 0.786 | 4.87 | 0.0596 | 3.71
AGTCAAAGTTCAAGACGAGGTAACGTAAAGCACG | 0.127 | 2.85 | 1.37 | 1.3 | 3.22 | 4.49 | 2.5 | 4.02 | 1.38 | 4.84
TAGCCTAGGTCATGGGGCAGTATACCACGCGAAC | 1.45 | 3.74 | 0.479 | 0.305 | 1.67 | 1.78 | -0.439 | 3.21 | -0.03 | 3.79
CCTCGGAGGACAACAGGAGGTAAGAGCTGCCAGA | -0.141 | -0.621 | -1.15 | -1.44 | 0.0253 | -0.402 | -0.651 | -0.0361 | 0.0272 | 0.846
TAGCCTAGGTCAGATCGGGCCAGTAGACGCTATA | 0.0206 | 1.03 | -0.87 | -1.34 | 0.0238 | 0.619 | -0.847 | 0.622 | -1.52 | 2.99
AGAATGAGGTTATAAAGATCAGGGAATTGCGGTC | 2.13 | 2.04 | 0.947 | 0.696 | 1.14 | 1.2 | 0.572 | 1.58 | 0.211 | 1.32
TCTTGTAGACCAATAGAGGTTAAGAAAGTGCGCT | 2.08 | 1.7 | 0.86 | 0.346 | 0.191 | 3.17 | 0.469 | 1.6 | 0.38 | 1.01
AGAATGAGGTTACCAAAGATCAGCGAAACGCTTG | 4.05 | 3.33 | 1.77 | 0.58 | 0.597 | 1.32 | -0.226 | 2.13 | 0.0511 | 2.08
CCTCGGGGGACAGAAGGTCAGAGCTGTCCGCTTT | 0.436 | 1.38 | 1.67 | -0.683 | 1.59 | 2.99 | 0.0976 | 3.08 | -0.112 | 3.34
GGAACGAGGGCATTCTAGTTGATAGCATGGCGAT | 3.02 | 2.04 | -0.851 | -0.214 | -0.294 | 1.53 | 0.396 | 0.248 | -0.43 | 1.58
TCTTGGAGGACACGAAGGTCAGAGCTTTCCAGAG | 2.12 | 2.46 | -0.251 | -0.635 | 0.788 | 1.93 | 0.605 | 1.86 | -0.208 | 3.36
ATCGAAAGGTCGAAGGTTAGTATACCCACCCGAA | 0.165 | 2.11 | 1.15 | 0.865 | 1.68 | 3.34 | 0.404 | 4.69 | 1.42 | 3.76
CGAACTAGGTCAACCAGGACAGTGAATACATTGA | 8.5 | 8.35 | 1.56 | 1.35 | 1.73 | 2.02 | 0.839 | 2.3 | 0.835 | 4.17
CAGCCTAGGTCAGGGCCAGCATAGGAGGAACGTT | 1.28 | 1.44 | -0.858 | -1.51 | 0.398 | 0.0493 | -0.664 | 0.806 | -0.366 | 3.37
TCTCGGAGGACACGAAAGGTCAGAGATCGACATC | 1.64 | 1.91 | 0.484 | 0.156 | 2.63 | 3.95 | 0.205 | 4.31 | 0.638 | 4.4
CCTGCTAGGTCAATGTTCAGCTAAAGCAGCTCGC | 4.27 | 3.55 | -0.21 | -0.461 | 1.39 | 0.795 | -0.474 | 1.54 | -0.305 | 3.8
CCTACTGGGCAAAAGGTCATTGATTCCAATGCTC | 2.57 | 5.1 | -0.086 | -0.781 | 3.07 | 4.91 | 1.5 | 5.73 | 1.77 | 4.35
GCTAGCAGGCCATTTGGGACACTCAATGACGGGC | 0.822 | 0.411 | -0.432 | -0.76 | -1.04 | -0.714 | -0.736 | -0.559 | -0.547 | -0.00778
TGTCAAAATTCAAAGGTAACGTAAGTATCCACAC | -0.0151 | 1.31 | 0.599 | 1.21 | 0.821 | 0.362 | 0.426 | 1.04 | 0.683 | 0.953
TCGAGTAGCTTACCAATGGGGCATTCAGCTTTCT | 1.07 | -0.175 | -1.01 | -0.741 | -0.629 | -0.456 | -1.19 | -0.333 | -1.4 | -0.426
CGTCAAAGTTCAAGGTAGCGTAACAGAAAGCAGC | 0.367 | 1.36 | -0.0381 | 0.0782 | 3.03 | 3.84 | 2.73 | 3.35 | 0.828 | 5.01
